HIF-2a block: blocks HIF-2a reporter activity; 786-0 RCC cells HIF-2a reporter, luciferase luminescence, overnight; inhibition, % at 18.8 µM; 360,000 compounds, 0.72% hits;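 active = inhibition of the luminescence signal of 40% or more relative to plate controls, in a single-dose primary screen at 18.75 µM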
Peg3 prom inh: reduces Peg3 promoter-driven luciferase expression in HeLa; inhibition, % at 20 µM; HeLa PEG-Prom luciferase reporter, luminescence, overnight; AID 588405; 360,000 compounds, 1.7% hits;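 active = inhibition of at least 50% at 20 µM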
KKLEB tox: reduces viability of KKLEB cystic fibrosis airway cells; activity change (cytotoxicity), % at 5 µM; KKLEB CF airway cells viability, ATPlite luminescence, overnight; hits give low values; cells stimulated with P. aeruginosa culture filtrate; 360,000 compounds, 0.36% hits;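 active = corrected activity change at or below -50% at 5 µM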
Shn3 3UTR inh: inhibitors of Schnurri-3 3'UTR reporter in osteoblasts | Clone20 osteoblast Shn3 3'UTR firefly luciferase, 24 h | inhibition, % at 12.5 µM | 360,000 compounds, 0.52% hits | AID 588674;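 active = mean inhibition of at least 75% with every replicate also reaching 75%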
CF NFkB block: blocks PAF-induced NF-kB reporter in cystic fibrosis cells. KKLEB NF-kB-GFP reporter, GFP fluorescence overnight. inhibition, % at 5 µM. 360,000 compounds, 0.86% hits. AID 588850;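 active = at least 50% inhibition at 5 µM, scaled per plate between neutral and stimulator controls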;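 also: PAF is a Pseudomonas aeruginosa culture filtrate used as stimulus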
MITF TRPM1 inh: MITF TRPM1 promoter inhibition in SK-MEL-5 cells | inhibition, % at 12.5 µM | AID 488899 | 330,000 compounds, 0.83% hits | SK-MEL-5 TRPM1 promoter luciferase, 24 h;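 active = mean inhibition across replicates of 60% or more, whatever share of single replicates reaches that level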
A number is an active result; 0 = inactive; ? = inconclusive; - = no result given. Hits are enriched below; roughly 2.8% of the tested compounds scored in any of these assays.

SMILES	HIF-2a block	Peg3 prom inh	KKLEB tox	Shn3 3UTR inh	CF NFkB block	MITF TRPM1 inh
NCc1csc(Nc2ncccn2)n1	0	0	0	0	0	-
Cn1c(=O)c(C(=O)NNC(=O)c2cccc(Cl)c2)c(O)c2ccccc21	0	64	0	0	73	0
Cc1ccc(OCC(=O)NC2CCS(=O)(=O)C2)c([N+](=O)[O-])n1 (configuration not stated)	0	0	0	0	0	0
C[C@@H]1CN([C@H](C)CO)C(=O)c2cc(NC(=O)Cc3ccccc3)ccc2O[C@H]1CN(C)Cc1ccc(Oc2ccccc2)cc1	0	0	0	0	0	0
CC(C)n1c(=O)c2ccccc2n1Cc1cn(Cc2cccs2)nn1	0	0	0	0	0	-
Cc1ccc(N(CC(=O)NCc2ccco2)C(=O)CCC(=O)Nc2nccs2)cc1C	0	0	0	0	0	0
O=C(NCC(c1ccco1)N1CCCCC1)c1ccc(COc2ccc(Cl)cc2)cc1 (configuration not stated)	0	0	0	0	0	0
O=C(NC(c1ccc(F)cc1)c1ccc2ccccc2n1)C1CCN(Cc2ccc3ccccc3n2)CC1 (configuration not stated)	0	0	0	0	0	-
COCc1c(C(=O)Nc2ccc3nc(N4CCOCC4)sc3c2)oc2ccccc12	0	50.8	0	0	0	0
CC(=O)c1sc2c(c1OC(=O)c1ccc(Cl)cc1)c(=O)n(-c1ccccc1)c(=S)n2-c1ccccc1	0	0	0	0	0	0
COCCCC1CCN(C(=O)C2CCC(=O)N(CCc3cccc(F)c3)C2)CC1 (configuration not stated)	0	0	0	0	0	0
CCC(=C(c1ccc(O)cc1)c1ccc(OCCN(C)C)cc1)c1ccccc1	0	0	0	0	0	-
COCCC(=O)N1CCC(Oc2ccc(C(=O)NCCc3ccccn3)cc2)CC1	0	0	0	0	0	0
CCOc1ccc(NC(=O)c2cnccn2)cc1	0	0	0	0	0	0
COC(=O)c1ccc2c(=O)n(CCCCCC(=O)N3CCN(c4ccc(F)cc4)CC3)c(=O)[nH]c2c1	0	89.8	0	0	0	0
O=C1NC2CCCCC2C(=O)N1OS(=O)(=O)c1ccccc1 (configuration not stated)	0	50.9	0	0	0	0
O=C(O)c1cc2ccccc2c(N=Nc2cccnc2)c1O	73	55	0	0	0	?
COC(=O)[C@@]12C[C@@H](CC(=O)NCc3cccs3)C(=O)N(Cc3ccco3)C1=CCC(C)(C)C2	0	-	-	-	-	-
O=C(N=Nc1c(O)[nH]c2ccc(Br)cc12)c1cc(-c2cccs2)nc2ccccc12	0	59.7	0	0	0	0
CC(C)NC(=O)c1ccc(N(Cc2ccc(Cl)cc2)S(C)(=O)=O)cc1	0	0	0	0	0	0
CC1CCC(C(C)C)C(OC(=O)COC(=O)c2cccn2C)C1 (configuration not stated)	0	0	0	0	0	0
O=C(CSCC(=O)c1ccc([N+](=O)[O-])cc1)c1ccc([N+](=O)[O-])cc1	0	0	0	0	0	-
CCOc1ccc(NCc2cccn2-c2nnc(N3CCC(C(=O)NCCCN4CC(C)CC(C)C4)CC3)s2)cc1 (configuration not stated)	0	0	0	0	0	90
O=C(N[C@H]1C/C=C\C[C@@H](CC(=O)N(CCO)Cc2ccccc2)C(=O)NC[C@H](c2ccccc2)OC1=O)OCC1c2ccccc2-c2ccccc21	0	75	0	0	0	-
Cc1ccc(-c2cc3onc(-c4ccccc4)c3c(=O)n2C)cc1	0	0	0	0	0	96.7
SMILES	HIF-2a block	Peg3 prom inh	KKLEB tox	Shn3 3UTR inh	CF NFkB block	MITF TRPM1 inh
CCOc1ccc2nc(NC3=NC(C)(C)C=C(C)N3)nc(C)c2c1	0	53	0	0	0	0
Cc1nonc1OCCNc1ccc([N+](=O)[O-])cc1[N+](=O)[O-]	0	64.6	0	0	0	0
COc1ccc(-c2cc3nc(C)c(CCC(=O)N4CCN(c5ccccn5)CC4)c(C)n3n2)c(OC)c1	0	0	0	0	0	0
COc1ccc2c(ccn2S(=O)(=O)c2ccccc2)c1	0	0	0	0	0	0
COc1ccc(NS(=O)(=O)c2cc(NC(=O)CNC(=O)c3cccc(OC)c3)ccc2C)cc1	0	0	0	0	0	68.7
COc1ccc(C(C#N)=C2C=C(Cl)C(=NO)C=C2Cl)cc1	0	0	0	0	67.7	-
Fc1cccc(Cc2c(-c3cccc(Cl)c3)nc3c(Cl)cc(C(F)(F)F)cn23)c1	0	0	0	0	0	-
